# Assay results from ChEMBL document CHEMBL4513216, “Probing the Open Global Health Chemical Diversity Library for Multistage-Active Starting Points for Next-Generation Antimalarials” (ACS Infect Dis, 2020).
# Among all 69,000 compounds or so, about 8,600 (12%) showed an effect of 50% or more. What follows is part of a selection rich in strong results, with near analogues and random picks from the rest.
# Tested on: Plasmodium berghei
# Assay: Screen against P. berghei liver stage (PbLuc), transformed with Luciferase, at 10uM
# Assay type: functional, HepG2
# Details: tested at 10 uM
row,Structure (SMILES),INHIBITION [%]
1,Cc1nn(C)cc1C(=O)Nc1cccc(CN2CCC(CO)CC2)c1,44.2
2,Cc1ccc2c(c1)SCC(=O)N2Cc1noc(C2CC2)n1,-0.578
3,CCc1ccc(CCNc2ncnc3c2CCN(C(=O)C2CC2)C3)cc1,71.1
4,Cc1noc([C@@]23CCO[C@@H]2CCN(S(=O)(=O)c2cccnc2)C3)n1,44.8
5,CN1CCC2(CCN(C(=O)c3cccnc3)C2)C1 (stereo not drawn),12.2
6,Cc1cc(CN2CCN(C(=O)NC(C)c3cccnc3)CC2)no1 (stereo not drawn),7.15
7,Cn1cccc1C(=O)N1CCC2(CC1)CC(N1CCOCC1)C2,-23.3
8,Cc1nnc(C2CCN(c3ccccc3)CC2)o1,16.5
9,Cn1ncc2c(=O)[nH]c(CN3CCc4ccccc4C3)nc21,40
10,Cc1ccc(CN[C@@H]2COC[C@H]2c2ccc(F)cc2)cc1C,49
11,O=C(NCC(=O)N1CCCC1)c1nc(Cc2c(Cl)cccc2Cl)no1,-32.8
12,c1nc(COCC2CC2)c2n1CCCN(CC1CC1)C2,11.5
13,c1csc(CN2C[C@H]3CCC[C@@]3(COCC3CCOCC3)C2)n1,49.7
14,Brc1ccc(NCc2ccc(Cn3ccnc3)cc2)nc1,-51.4
15,COc1ccc(-n2cccn2)c(CN2CCOCC(CN(C)C)C2)c1 (stereo not drawn),15.2
16,CCn1c(Cn2cncn2)nnc1C1CCN(CC2[C@H]3CNC[C@@H]23)CC1 (stereo partly drawn),57.1
17,O=C(CN1C=Nc2ccccc2S1(=O)=O)NCCc1cccs1,53.8
18,CN(C)C(=O)[C@@H]1CCO[C@@H]2CCN(Cc3ccccc3)C[C@@H]21,-11.5
19,CCn1cc(CN2CCCC(c3[nH]ncc3-c3ccc(F)cc3)C2)cn1 (stereo not drawn),9.52
20,CN(C)Cc1cc(C2CCN(C(=O)C3CCCNC3)CC2)nn1C (stereo not drawn),27.2
21,Cn1cc(CN(Cc2cccc(-n3cccn3)c2)C2CC2)cn1,49
22,CCNc1ncc(C(=O)NC2CCSC2)cn1 (stereo not drawn),37.7
23,Cc1ccc(C(N)=O)c(N2C[C@H]3OC(=O)N(C4CCCC4)[C@H]3C2)n1,-14.1
24,O=C(c1cnn2c1OCCC2)N1CCC(Cc2ccccc2)CC1,13.6
25,Cc1ocnc1CNC(=O)Nc1ccc(N2CCOC(C)C2)cc1 (stereo not drawn),25.8
26,CC(Nc1nccc(CCC(F)(F)F)n1)c1nc(-c2ccncc2)no1 (stereo not drawn),50.4

row,Structure (SMILES),INHIBITION [%]
1,CC(=O)N1CCC(c2cccc(-c3cccc(C(=O)O)c3)n2)CC1,25.8
2,COc1ccc(CN2CC[C@H](O)[C@@H]2Cc2cnn(C)c2)cc1,47.4
3,Cc1ccccc1CN(C)C(=O)Cn1nc(-c2ccc(F)cc2)oc1=O,56.5
4,O=S1(=O)COCCN1Cc1ccc(F)cc1Cl,33.9
5,CS(=O)(=O)N[C@@H]1CN(C(=O)c2ccccn2)C[C@@H]2CCCO[C@@H]21,34.6
6,NC(=O)c1cc(C2CCCN(CCOc3ccc(F)cc3)C2)n[nH]1 (stereo not drawn),27.25
7,Cc1cc(CN2CC[C@H]3C[C@H](C(=O)Nc4cccnc4C)O[C@@H]3C2)no1,48.6
8,CC(C)c1ccc(CN2CCN(C(=O)c3cc(C4CC4)[nH]n3)CC2)cc1,60.2
9,CC(C)NC(=O)[C@H]1CCS(=O)(=O)[C@@H]2CN(c3ncc(F)cn3)C[C@H]12,-13
10,Cc1nc(CN2C(=O)C[C@@H]3[C@@H]2CCN3Cc2cnn(C)c2)cs1,-8.51
11,CN(C)c1cc(C2CCCN2)ccn1 (stereo not drawn),33.54
12,Cc1ccc(NC2CCN(C(=O)c3ccc(C)o3)CC2)nn1,51.65
13,CN(C)C(=O)N1CCOCC2(CCN(c3ncccn3)C2)C1 (stereo not drawn),-5.29
14,CN1CCC2(CCN(CC3CC3)CC2)C1=O,23.3
15,N#Cc1ccc(CN2CCCN(C(=O)CCn3cncn3)CC2)cc1,-14.3
16,COc1nn(C)c2c1CCCN(C(=O)c1ccc(C)c(F)c1)C2,-8.94
17,COc1cccc(C(=O)N2CCCCC2c2nccs2)c1OC (stereo not drawn),-7.35
18,Cc1cnc(N2C[C@H]3CN(Cc4csc(C)n4)C(=O)[C@H]3C2)nc1,31.4
19,CC(=O)c1ccc(NC(=O)c2ccc3c(c2)C2(CCCCC2)CN3)cc1,64.7
20,O=C(c1cc(=O)[nH]c(=O)[nH]1)N1CCCCC1c1ccc(F)cc1 (stereo not drawn),30.1
21,Cc1cc(C(=O)N2CC[C@@]3(O)CCN(C(=O)N4CCCC4)C[C@H]3C2)no1,1.74
22,C[C@@H](N)C(=O)N1CCC(c2[nH]ncc2-c2ccccc2)CC1,36.15
23,CN(C)CCOCC1CN(Cc2cccs2)Cc2ccnn2C1 (stereo not drawn),33.4
24,N#Cc1ccc(C(=O)NS(=O)(=O)c2ccc(F)c(F)c2)cc1,58.3
25,c1cncc(N2CCCC3(CN(Cc4cccs4)CCO3)C2)c1 (stereo not drawn),63.7
26,Cc1cc(F)cc(S(=O)(=O)NCCCN2CCC(O)CC2)c1,25.1

row,Structure (SMILES),INHIBITION [%]
1,CN1C(=O)CC(C(=O)O)C12CCN(Cc1ccc(Cl)c(Cl)c1)CC2 (stereo not drawn),5.46
2,CC(C)=CCN1CCN(Cc2nccn2C)[C@H]2CS(=O)(=O)C[C@H]21,23.9
3,Cc1nnc(NC(=O)C2CSCN2C(=O)C2CCCC2)s1 (stereo not drawn),25.4
4,COC(=O)CCC(=O)N1CCC2(CN(Cc3cccc(Cl)c3)C2)C1,57.9
5,Cc1nnc(CN(C)CC(=O)NC(C)(C)c2ccc(F)cc2)n1C,10.1
6,O=C(Nc1cnccn1)[C@H]1COC[C@H]2CN(C3CCCC3)C[C@H]21,-14.6
7,Cc1nc(N(C)C)nc(-c2cccc(-c3ccn(CCCO)n3)c2)c1C,14.9
8,CCCN1CCN(C(=O)c2ccc3ccccc3n2)[C@H]2CS(=O)(=O)C[C@H]21,-15.1
9,COCC(=O)N1CCN(Cc2cc(F)cc(Br)c2)CC1,-10.9
10,CC(C)n1c2ccccc2c2c1cc(C(=O)N(C)C)n2S(C)(=O)=O,49.4
11,CC(C)C(=O)N1CCCC1C(=O)Nc1ccc(F)c(F)c1 (stereo not drawn),21.7
12,Cc1ccc(C(C)N(C)Cc2nc3c(cnn3C)c(=O)[nH]2)c(C)c1 (stereo not drawn),8.315
13,Cc1csc(CCNCc2cnc3c(c2)c(C)nn3C)n1,-14.8
14,CCc1c(C)n(CC(=O)OC)c2nc3ccccc3n2c1=O,15
15,Cc1ccc(CN2CCC3(CCN(c4cnn(C)c4)C3=O)C2)s1 (stereo not drawn),1.94
16,Cc1ccc(OCCN(C)C(C)c2cccc(S(N)(=O)=O)c2)cc1 (stereo not drawn),-31.8
17,CS(=O)(=O)N1CCC(c2cnc(-c3cn[nH]c3)cn2)CC1,28.9
18,O=C(Nc1ccccc1F)C1CSCN1C(=O)CCc1ccco1 (stereo not drawn),-39.2
19,Cc1cc(CN2CCc3nn(C(C)C)c(=O)cc3C2)no1,35.1
20,CCOCc1ccccc1NC(=O)NC1CCN(c2ccccc2)C1 (stereo not drawn),36.2
21,COCCN1CC2(CCCN(c3ncc(Cl)cc3F)C2)CCC1=O (stereo not drawn),78.5
22,Cn1cc(CN2CCC3(CCCN(Cc4ccccn4)C3)CC2)cn1,-3.19
23,COc1cccc([C@@H]2CCN(Cc3cccc(C)n3)C[C@H]2O)c1,-3.83
24,O=C(c1cccc2cccnc12)N1CCCC(n2ccnc2)C1 (stereo not drawn),17.02
25,Fc1cccc(N2CCOC3(CCCN(c4cnccn4)C3)C2)c1 (stereo not drawn),41
26,COC(=O)c1ccc(N2CCN(C(=O)c3cc(C)no3)C(C)C2)cc1 (stereo not drawn),-11.4

row,Structure (SMILES),INHIBITION [%]
1,CC1CCN(C(=O)C2CCCN(C(=O)Nc3ccccn3)C2)CC1 (stereo not drawn),89.6
2,Cc1nc(N2CCCC2)ncc1C(=O)Nc1ccc(Br)cc1,-10.2
3,CS(=O)(=O)N1CCC(Nc2ccnc3ccc(Cl)cc23)CC1,-20.6
4,O=C(Cc1cccs1)NC1CCN(c2cccc(F)c2)CC1,4.71
5,N#Cc1cc(NC(=O)c2cc[nH]n2)ccc1N1CCC(O)CC1,9.65
6,O=C([C@H]1CN(Cc2ccccc2F)C[C@H]2OCC[C@@H]12)N1CCCO1,61.9
7,CCc1c(C)[nH]c(C(C)(C)N)nc1=O,60.4
8,COc1c[nH]c(C(=O)Nc2nc(C(C)(C)C)cs2)cc1=O,29.4
9,CC(=O)Nc1nc(CN2CCCCC2Cn2cccn2)cs1 (stereo not drawn),-15.8
10,Cc1nc(C2CCCN(C(=O)COCc3ccccc3)C2)no1 (stereo not drawn),21.5
11,Cc1nn(C)c2nc(N3CCNC(=O)C3C(C)C)sc12 (stereo not drawn),-47.5
12,CN(C)c1ncc(CNC(=O)Nc2ccccc2F)n1C,48.9
13,Cc1cc(-c2cnc(NC3CC3)nc2-c2ccc(C)o2)on1,39.2
14,COc1cc(N2C[C@@H]3COC[C@]3(COCc3cccc(C)n3)C2)ncn1,63.7
15,O=c1cccnn1CC1CN(c2ncc(F)cn2)Cc2nccn2C1 (stereo not drawn),-3.33
16,Nc1ccc(CC2COc3ccccc3C2)cn1 (stereo not drawn),56.3
17,CCN1C[C@@H]2[C@@H](OC)CCN(S(=O)(=O)c3ccccc3)[C@@H]2C1,17.6
18,CCNC(=O)c1ccc(NC2CCOC3(CCCC3)C2)nn1 (stereo not drawn),24.6
19,Cc1cc(NC(=O)CN2CCCC2c2noc(C)n2)n(C)n1 (stereo not drawn),-25.8
20,CN1CCN(CCOc2ccc(NC(=O)c3ccncc3)cc2)CC1,27
21,N#Cc1cn[nH]c1NCc1cc(Br)ccc1O,27.5
22,O=C1CN(Cc2cn(C3CCN(C4CSCCSC4)CC3)nn2)CCN1,65.6
23,Cc1nc(CN2CCC3(CCCO3)CC2)c2ccccn12,53.6
24,Cc1ccc(CCCC(=O)N2CCC(CS(N)(=O)=O)CC2)s1,-0.554
25,Cc1noc(C)c1C(C)C(=O)N1CCCN(C)c2ccc(Cl)cc21 (stereo not drawn),33.1
